Only some compounds are listed: those with a hit (about 18% of all), similar ones and a draw of the others.
IL-1B inflam inh: inflammasome signaling inhibition, IL-1 beta readout. THP-1 LPS/ATP IL-1B secretion, AlphaLISA, 16 h; stronger effect = lower value. activity change, % at 57.5 µM. actives 4.7% (n = 360,000); in the data active = activity change below about -50%; inconclusive = mostly about -30% to -49%; note: % is set by controls: 0 for no effect and ±100 for the full control effect
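Secreted IL-1B measured by AlphaLISA bead assay after 16 h compound exposure of THP-1 cells; compounds (final up to 57.5 uM) added 1 h before LPS (250 ng/mL) and ATP (1.25 mM) stimulation; lower signal means less secretion.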
DT40 TDP1 CPT: growth inhibition of DT40 Tdp1-/-;hTDP1 cells with camptothecin (screen for TDP1 inhibitors) | actives 12% (n = 420,000) | chicken DT40 Tdp1-/-;hTDP1 cells + 20 nM CPT, ATP luminescence, 48 h | Potency, µM (highest dose often 46.2 µM), for inactives: at the highest dose activity change, negative = growth inhibition, actives largely listed as inhibitors; note: potency is the fitted concentration of half-maximal effect; % is set by controls: 0 for no effect and ±100 for the full control effect; nearly all actives have a fitted effect of over 55% in size
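Chicken DT40 Tdp1-/- cells stably complemented with human TDP1 were seeded at 400 cells/well in medium containing 20 nM camptothecin, exposed to pin-transferred compounds, and grown at 37 °C for at least 48 hr. Viability was read as ATP luminescence.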
TDP1 cell noCPT: qHTS for Inhibitors of human tyrosyl-DNA phosphodiesterase 1 (TDP1): qHTS in cells in absence of CPT. DT40 Tdp1-/- hTDP1 cells, no CPT, ATP luminescence, 48 h. Potency, µM (series often up to 46.2 µM), for inactives: at the top dose activity change, negative = growth inhibition, actives largely listed as inhibitors. actives 15% (n = 420,000); note: potency is the fitted concentration of half-maximal effect; % is set by controls: 0 for no effect and ±100 for the full control effect; nearly all actives have a fitted effect of over 55% in size
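A cellular qHTS used chicken DT40 cells lacking endogenous Tdp1 but carrying stably transfected human TDP1. Compounds were applied without camptothecin, and cell growth kinetics were judged by ATP-dependent luminescence after ≥48 hr.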
HepG2 tox: counter-screen for TGF-b inhibitors: cytotoxicity in HepG2 cells; HepG2 CAGA-GFP viability, ATP luminescence, 18 h; actives 0.76% (n = 410,000); Potency, µM (highest dose often 46.1 µM), for the others: at the highest dose activity change, negative = cytotoxicity, hits mostly cytotoxic; note: potency is the fitted concentration of half-maximal effect
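CellTiter-Glo luminescence gave cytotoxicity after 18 hours at 37 degrees C. The cells were HepG2 CAGA-GFP in 1% FBS DMEM, stimulated with 500 pg/mL TGF-beta after compound addition. %Activity was normalised to no-cell wells (complete cell-killing) and DMSO (no toxicity), and curves were fitted and classified.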
TDP1 block: inhibitors of human tyrosyl-DNA phosphodiesterase TDP1; Q9NUW8; recombinant TDP1, AlphaScreen DNA substrate cleavage; Potency, µM (doses to about 130 µM), inactives show top-dose activity change, negative = inhibition, most hits filed as inhibitors; actives 0.28% (n = 350,000); AID 485290; note: potency is the fitted concentration of half-maximal effect; % is set by controls: 0 for no effect and ±100 for the full control effect; nearly all actives have a fitted effect of over 40% in size
Target sequence (Q9NUW8 whole entry, looked up): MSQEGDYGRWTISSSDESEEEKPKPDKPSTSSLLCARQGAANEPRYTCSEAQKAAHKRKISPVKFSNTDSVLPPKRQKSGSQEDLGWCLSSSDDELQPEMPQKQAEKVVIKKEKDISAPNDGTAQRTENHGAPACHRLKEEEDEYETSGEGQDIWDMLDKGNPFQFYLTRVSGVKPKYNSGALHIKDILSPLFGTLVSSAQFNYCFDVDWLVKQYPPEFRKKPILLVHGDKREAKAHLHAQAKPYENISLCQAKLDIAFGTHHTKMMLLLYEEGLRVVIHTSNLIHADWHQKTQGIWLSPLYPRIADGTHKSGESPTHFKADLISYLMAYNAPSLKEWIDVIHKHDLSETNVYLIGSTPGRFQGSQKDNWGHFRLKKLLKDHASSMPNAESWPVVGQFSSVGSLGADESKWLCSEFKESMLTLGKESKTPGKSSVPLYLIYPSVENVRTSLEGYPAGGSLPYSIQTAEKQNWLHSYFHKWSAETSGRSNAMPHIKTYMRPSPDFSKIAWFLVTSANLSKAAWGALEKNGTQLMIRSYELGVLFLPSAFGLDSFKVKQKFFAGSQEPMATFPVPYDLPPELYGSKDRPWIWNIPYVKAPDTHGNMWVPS
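Signal: AlphaScreen proximity between streptavidin donor and anti-FITC acceptor beads on intact substrate. Reaction: Tdp1 1 nM, substrate 15 nM final, 5 min RT after 15 min compound preincubation.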
TGFb SMAD3 inh: inhibitors of TGF-b signaling. HepG2 CAGA-GFP TGF-b/SMAD3 reporter, GFP fluorescence, 18 h; TGF-beta stimulated, 500 pg/mL final. Potency, µM (doses to about 46.1 µM), for the others: top-dose activity, negative = inhibition, hits mostly inhibitors. actives 1.2% (n = 410,000). AID 588855; note: potency is the fitted concentration of half-maximal effect; % is set by controls: 0 for no effect and ±100 for the full control effect; nearly all actives have a fitted effect of over 65% in size
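Cell-based qHTS in HEPG2 carrying a CAGA-GFP Smad reporter; compounds added before 500 pg/mL final TGF-beta, 18 h incubation at 37 degrees C, GFP fluorescence quantified per cell by imaging cytometry.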
* hit, by the source's call; [ ] = another dose, or the depositor's remark. Unless noted, calls come from the whole dose curve; as a rule, active = well fitted curve in the direction sought with a large enough effect; inconclusive = small, poorly fitted or top-dose-only effect, or another doubt; inactive = no such curve, though single readings can be large; an effect the other way counts as inactive or inconclusive.

O=C(Nc1cccc(Cl)c1N1CCOCC1)c1ccc(Br)o1 was read as IL-1B inflam inh -2, DT40 TDP1 CPT 10µM*, TDP1 cell noCPT 10µM*, HepG2 tox 23%, TDP1 block 7% and TGFb SMAD3 inh 7%.
`CCOC(=O)c1oc2ccccc2c1NC(=O)c1cccc(OC)c1` gave IL-1B inflam inh -19, DT40 TDP1 CPT 13µM*, TDP1 cell noCPT 18µM*, HepG2 tox 6% and TGFb SMAD3 inh 10%.
CCOC(=O)c1c(C)[nH]c(C(=O)OCC(=O)Nc2sccc2C(N)=O)c1C was read as IL-1B inflam inh -71*, DT40 TDP1 CPT 1.6µM*, TDP1 cell noCPT 2.1µM*, HepG2 tox -39% and TGFb SMAD3 inh -13%.
CCN(CC)CCCC(C)n1c(-c2ccccc2)nc2c(NCCOC)nc(C)nc21 (stereo unspecified) was read as TDP1 block 3%.
Screening CC[C@H](C)[C@H]1CNC(=S)N1CC1CCN(CCC23CC4CC(CC(C4)C2)C3)CC1 returned IL-1B inflam inh -63*, DT40 TDP1 CPT inconclusive, TDP1 cell noCPT 16µM*, HepG2 tox -28% and TGFb SMAD3 inh -25%.
C#Cc1cccc(Nc2nc(NCc3ccccc3OC)nc3ccsc23)c1 was read as IL-1B inflam inh -71*, DT40 TDP1 CPT 9.2µM*, TDP1 cell noCPT 9.2µM*, HepG2 tox -54% and TGFb SMAD3 inh 11µM*.
Screening CC(C)c1ccc(N(CC(=O)NCc2ccco2)C(=O)CCC(=O)Nc2ccccn2)cc1 returned IL-1B inflam inh -14, DT40 TDP1 CPT -1%, TDP1 cell noCPT -27%, HepG2 tox -15%, TDP1 block -10% and TGFb SMAD3 inh 0%.
For C=CCC1(CC=C)CCCN1C(=O)c1ccc2oc(CCCC)nc2c1 the results were IL-1B inflam inh -24, DT40 TDP1 CPT 12µM*, TDP1 cell noCPT 10µM*, HepG2 tox -23% and TGFb SMAD3 inh inconclusive.
Screening O=C(CC(c1cccs1)N1Cc2ccccc2C1=O)Nc1ccc(Cl)cc1 (stereo unspecified) returned DT40 TDP1 CPT inconclusive, TDP1 cell noCPT inconclusive, HepG2 tox -51%, TDP1 block -3% and TGFb SMAD3 inh inconclusive.
CCc1ccc(NC(=O)C(=O)NCCc2csc(-c3cccc(F)c3)n2)cc1 was read as DT40 TDP1 CPT -3%, TDP1 cell noCPT -3%, HepG2 tox -4%, TDP1 block 3% and TGFb SMAD3 inh 12%.
`CCCCCCCCNS(=O)(=O)CCNCCc1ccccc1` gave IL-1B inflam inh inconclusive, DT40 TDP1 CPT -29%, TDP1 cell noCPT inconclusive, HepG2 tox -95% and TGFb SMAD3 inh inconclusive.
For CCOC(=O)c1oc2nc(CC(C)C)c3c(c2c1N)CCC3 the results were IL-1B inflam inh inconclusive, DT40 TDP1 CPT inconclusive, TDP1 cell noCPT 15µM*, HepG2 tox -22%, TDP1 block -1% and TGFb SMAD3 inh 6%.
`C#CCOCCOCCOCCNc1nc(N2CCN(C(=O)CCCCCCCCCCNC(=O)[C@@H](CCSC)n3cc(CCO)nn3)CC2)nc(N2CCN(C(=O)CCCCCCCCCCNC(=O)[C@H](CCSC)n3cc(CCO)nn3)CC2)n1` gave IL-1B inflam inh inconclusive, DT40 TDP1 CPT 6.5µM*, TDP1 cell noCPT inconclusive, HepG2 tox -6%, TDP1 block -3% and TGFb SMAD3 inh inconclusive.
Screening CC(=O)N1CCc2c(sc(NC(=O)Cc3ccc(F)cc3)c2C(N)=O)C1 returned IL-1B inflam inh -5, DT40 TDP1 CPT 5%, TDP1 cell noCPT inconclusive, HepG2 tox 11µM*, TDP1 block 2% and TGFb SMAD3 inh 4%.
`CC(=O)Nc1ccc2nc(-c3cc(C)ccc3C)[nH]c2c1` gave DT40 TDP1 CPT 3.3µM*, TDP1 cell noCPT 3.3µM*, HepG2 tox -9%, TDP1 block -2%[12.3 µM] and TGFb SMAD3 inh -6%.
Screening C=CCn1c(=O)c2ccccc2n2c(SCC(=O)NC)nnc12 returned IL-1B inflam inh 1, DT40 TDP1 CPT -2%, TDP1 cell noCPT 0%, HepG2 tox -23% and TGFb SMAD3 inh 7%.
Screening Cc1ncc2c(c1CNC(=O)/C=C/c1cccs1)CCN(C(=O)c1ccc3c(c1)OCCO3)C2 returned DT40 TDP1 CPT 8%[9.04 µM] and TDP1 cell noCPT -3%.
Screening COc1ccccc1CNC(=O)c1cnc2sc(N3CCCCC3)nn2c1=O returned DT40 TDP1 CPT inconclusive, TDP1 cell noCPT 23µM*, HepG2 tox -6%, TDP1 block 8% and TGFb SMAD3 inh -23%.
`CCCCn1c(SCC(=O)Nc2nnc(C(C)C)s2)nc2c1c(=O)n(C)c(=O)n2C` gave IL-1B inflam inh 28, DT40 TDP1 CPT 18µM*, TDP1 cell noCPT 18µM*, HepG2 tox -32%, TDP1 block 10% and TGFb SMAD3 inh 13%.
CC(=O)c1ccc(N2C(=O)N(CC(=O)c3ccc(F)cc3)c3ccccc3S2(=O)=O)cc1 was read as DT40 TDP1 CPT -23%, TDP1 cell noCPT inconclusive, HepG2 tox -13%, TDP1 block 0% and TGFb SMAD3 inh -11%.
Fc1ccc(C(CCCn2nnc(-c3cccnc3)n2)c2ccc(F)cc2)cc1 was read as IL-1B inflam inh inconclusive, DT40 TDP1 CPT 16µM*, TDP1 cell noCPT 21µM*, HepG2 tox -19%, TDP1 block -7% and TGFb SMAD3 inh inconclusive.
`COc1ccc(NC(=O)C2(C)Cc3c(-c4ccc5c(c4)OCO5)ccnc3O2)cn1` (stereo unspecified) gave IL-1B inflam inh 31, DT40 TDP1 CPT 3.3µM*, TDP1 cell noCPT 2.6µM*, HepG2 tox -85% and TGFb SMAD3 inh -21%.
Screening Cc1ccc(/C=C2\C(=O)Nc3ccccc32)o1 returned IL-1B inflam inh 2, DT40 TDP1 CPT 1.5µM*, TDP1 cell noCPT 3.7µM*, HepG2 tox -6%, TDP1 block 5% and TGFb SMAD3 inh -6%.
CCN(Cc1ccccc1)C(=O)c1cc2c(OC)c(OC)c(OC)cc2[nH]1 was read as IL-1B inflam inh -1, DT40 TDP1 CPT inconclusive, TDP1 cell noCPT inconclusive, HepG2 tox 8% and TGFb SMAD3 inh 4%.
Screening COc1ccccc1N1CCN(C2CCCN(Cc3ccccc3OCCO)C2)CC1 (stereo unspecified) returned IL-1B inflam inh 16, DT40 TDP1 CPT 9%, TDP1 cell noCPT 4%, HepG2 tox 11%, TDP1 block 3% and TGFb SMAD3 inh 1%.
Screening Cc1ccc(OCC(=O)Nc2ccc3nc(SCC(=O)N4CCc5ccccc54)sc3c2)cc1 returned DT40 TDP1 CPT 3%, TDP1 cell noCPT 4%, HepG2 tox 11%, TDP1 block 2% and TGFb SMAD3 inh 7%.
